Source: PubChem
GDH-TPI counter-1: GDH-TPI coupled enzyme inhibition counter-screen | GDH-TPI coupled enzyme counterscreen, NADH absorbance | inhibition, % at 4.8 µM | 360,000 compounds, 1.2% hits | AID 588335; in the data active = inhibition above about 30%;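 note: 0% = DMSO wells and 100% = wells lacking the enzyme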
FBA Mtb inh: inhibits M. tuberculosis FBA enzyme. purified M. tuberculosis FBA, fluorescence read-out. inhibition, % at 1 µM. 360,000 compounds, 2.3% hits. AID 588726;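 note: 0% = vehicle and 100% = reference inhibitor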
Target sequence (P9WQA3 whole entry, looked up): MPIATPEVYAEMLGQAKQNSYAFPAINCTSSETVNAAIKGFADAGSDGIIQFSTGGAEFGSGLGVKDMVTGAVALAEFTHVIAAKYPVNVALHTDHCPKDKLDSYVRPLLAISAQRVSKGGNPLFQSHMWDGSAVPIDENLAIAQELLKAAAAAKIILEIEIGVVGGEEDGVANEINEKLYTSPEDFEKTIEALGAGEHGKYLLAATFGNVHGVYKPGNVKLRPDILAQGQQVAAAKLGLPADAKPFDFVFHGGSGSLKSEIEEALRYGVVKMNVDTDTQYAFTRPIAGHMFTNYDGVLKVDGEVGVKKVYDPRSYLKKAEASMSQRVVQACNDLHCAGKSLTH
Vc quorum ag: induces V. cholerae light production without autoinducers. V. cholerae BH1578 lux reporter, luminescence, 6 h. 350,000 compounds, 0.16% hits. activation, % at 18.7 µM; in the data active = activation mostly above about 9.7%, no sharp cut-off
BioA inh: BioA (M. tuberculosis) enzyme inhibition; purified M. tuberculosis BioA enzyme, plate reader; inhibition, % at 9.99 µM; 360,000 compounds, 0.096% hits; in the data active = inhibition above about 40%
Mtb FBA confirm: confirmation of M. tuberculosis fructose-bisphosphate aldolase inhibitors; shares compounds with FBA Mtb inh; AID 651616; inhibition, % at 1 µM; 5,600 compounds, 78% hits; purified M. tuberculosis FBA, fluorescence read-out;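 note: 0% = vehicle wells and 100% = reference inhibitor wells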
GDH-TPI counter-2: GDH-TPI inhibition counter-screen for FBA inhibitors. shares compounds with FBA Mtb inh. GDH-TPI coupled enzyme counterscreen, fluorescence. inhibition, % at 1 µM. 5,600 compounds, 81% hits. AID 652141; in the data active = inhibition above about 10%
Active calls of the source: *; i = inactive; / = no result shown; + = active, no number. Compounds with a hit are over-represented: about 3% of the library has one in this group of screens. Cut-off read from the data, not from the text of the source, unless noted: active = inhibition above about 27%; inactive = the rest.

SMILES	GDH-TPI counter-1	FBA Mtb inh	Vc quorum ag	BioA inh	Mtb FBA confirm	GDH-TPI counter-2
O=C(Nc1nc2ccc(SC(F)F)cc2s1)c1ccc(NS(=O)(=O)c2ccc(F)c(F)c2)cc1	29.3	54.8*	-0.1	1.4	+	+
C[C@@H]1CN([C@H](C)CO)C(=O)Cc2cc(NC(=O)Nc3ccc(F)cc3)ccc2O[C@@H]1CN(C)Cc1ccc(C(=O)O)cc1	/	/	/	0.7	/	/
C[C@@H]1CN([C@@H](C)CO)C(=O)c2cc(NS(=O)(=O)c3ccc(Cl)cc3)ccc2O[C@@H](C)CCCCO[C@H]1CN(C)C(=O)Cc1ccccc1	/	/	/	-2.3	/	/
C[C@@H]1CN([C@@H](C)CO)C(=O)c2cc(NC(=O)Nc3ccc(F)cc3)ccc2O[C@@H]1CN(C)Cc1ccc(-c2ccccc2)cc1	/	/	/	-0.7	/	/
COc1ccc(-c2nc3ccc(C)cn3c2Cc2ccc(C)cc2)cc1OC	/	26.9	/	29.5	/	/
CCCCC(SCC(=O)Nc1ccccc1)C(=O)O (stereo unspecified)	6.8	67.0*	-0.3	-1.2	185.8*	160.0*
CCN(CC)CCCNC(=O)c1cc2c(=O)n(CC)c3ccccc3c2s1	8.9	71.9*	i	1.2	+	+
Cc1noc(C)c1NC(=O)Nc1cccc2c1O[C@H](CN(C)C(=O)Nc1ccc(F)cc1)[C@@H](C)CN([C@H](C)CO)C2=O	/	/	/	1.9	/	/
Cc1cc(-c2ccccc2)c2nncn2n1	-3.2	45.1*	-0.3	-0.6	+	+
CN1C(=O)c2cc(NC(=O)Nc3ccccc3)ccc2OC[C@H]2O[C@H](CC(=O)NC3CCC3)CC[C@H]21	/	/	/	20.0	/	/
CCNC(=O)C[C@H]1CC[C@H]2[C@@H](COc3ccc(NC(=O)c4cccc(OC)c4)cc3C(=O)N2C)O1	/	/	/	-1.3	/	/
CC(C)=CC(=O)O[C@@H]1Cc2c(ccc3ccc(=O)oc23)OC1(C)C	16.2	32.5*	i	-1.4	34.6*	25.7*
O=c1c2ccccc2sc2ccc(C#CC3(O)CCCCC3)cc12	6.0	19.5	i	-4.6	/	/
COc1ccc2c(c1)CCC1(C)CC(=O)C=C21 (stereo unspecified)	36.9*	39.1*	i	0.7	45.6*	44.8*
COc1cc(/C=C/C(=O)Nc2nnc(C(C)(C)C)s2)cc(OC)c1OC	24.4	12.7	-0.4	/	/	/
Cc1ccc(S(=O)(=O)N(C)C[C@@H]2Oc3ccc(NC(=O)CCCCCC(=O)Nc4ccccc4N)cc3CC(=O)N([C@H](C)CO)C[C@@H]2C)cc1	/	/	/	0.5	/	/
CCC(C)Sc1ccc(-c2nc3cc(C)ccn3c2NC2CCCCC2)cc1 (stereo unspecified)	29.0	33.0*	1.2	-2.6	+	+
Cc1cc(/C=N/NC(=O)Cn2c3ccccc3c(=O)c3ccccc32)c(C)n1-c1ccccc1	8.6	66.1*	-0.3	/	+	+
COc1ccc(-c2ccc(-c3noc(C)n3)c(OC)n2)cc1	12.8	73.7*	-5.6	-3.4	92.9*	87.8*
CCOC(=O)c1sc2nc(C)nc(NCCc3ccccn3)c2c1C	2.9	71.2*	i	/	22.2	12.5*
c1ccc(NCc2cccnc2)cc1	-7.4	2.9	i	1.1	/	/
COc1ccc(-c2c(C#Cc3ccsc3)c3cc(-c4cccc5[nH]ccc45)ccc3n2C)cc1	16.8	24.2	i	-0.8	/	/
CC(C)NC(=O)c1ccc2c(=O)n(CC3CCCO3)c(=S)[nH]c2c1 (stereo unspecified)	6.2	0.3	i	/	/	/
CCOc1ccc2oc(C(=O)OC(C(=O)NC(N)=O)C(C)C)c(C)c2c1 (stereo unspecified)	12.1	39.6*	-0.3	-2.2	+	+
CNC(=O)c1cccn(Cc2ccc(C(F)(F)F)cc2)c1=O	4.7	28.8*	-0.5	/	68.0*	42.6*
SMILES	GDH-TPI counter-1	FBA Mtb inh	Vc quorum ag	BioA inh	Mtb FBA confirm	GDH-TPI counter-2
COC(=O)c1ccc(-c2ccc(CNCC(O)c3ccccc3)o2)cc1 (stereo unspecified)	13.6	36.1*	-0.9	-1.8	125.6*	105.6*
CCc1ccc(S(=O)(=O)NCc2csc(C)n2)cc1	7.3	34.0*	i	-2.3	1.1	-7.6
COc1cccc(C#Cc2cnc3c(c2)C(=O)N([C@H](C)CO)C[C@@H](C)[C@H](CN(C)C)O3)c1	/	/	/	-3.0	/	/
Nc1ccccc1C(=O)NCc1ccccc1	-4.8	44.4*	-5.6	-1.5	0.8	3.5
O=C(NCC[C@H]1CC[C@@H](NC(=O)c2ccccc2F)[C@@H](CO)O1)c1ccc2c(c1)OCO2	/	/	/	1.4	/	/
CC1(C)Oc2ccc3ccc(=O)oc3c2/C(=C/NNC(N)=S)C1=O	14.4	28.3*	-0.2	-3.4	+	197.2*
Cc1cc(/C(=N/O)C(C)(C)NO)ccc1Cl	3.2	0.8	-2.0	-1.5	/	/
CCCOc1ccc2oc(=O)c3c(c2c1)CCCN3C(=O)CN1CCN(c2ncccn2)CC1	5.7	6.0	-0.1	-0.2	/	/
O=C(Cc1cccc2ccccc12)Nc1ccc(O)cc1C(=O)O	4.3	32.4*	0.8	0.0	3.8	1.2
Cc1cc2nc(-c3ccc(SCc4ccccn4)nc3)[nH]c2cc1C	38.2*	40.9*	-0.1	-1.6	53.6*	51.2*
Cc1noc(C)c1NC(=O)N(C)C[C@H]1OCCCC[C@H](C)Oc2ccc(NC(=O)CCC(F)(F)F)cc2C(=O)N([C@@H](C)CO)C[C@H]1C	/	/	/	0.4	/	/
CCCCc1cc(=O)oc2cc(C)cc(OCC(=O)N3C[C@H]4C[C@@H](C3)c3cccc(=O)n3C4)c12	12.8	42.3*	-0.3	2.0	51.2*	37.7*
CCCc1cc(=O)oc2cc(C)cc(OCC(=O)NCc3ccncc3)c12	9.2	61.2*	i	6.3	53.5*	40.7*
COc1cc2c(cc1OC)C(C)N(C(=O)c1cc3c(=O)oc4ccc(C)cc4c3s1)CC2 (stereo unspecified)	5.0	-1.3	i	-0.8	/	/
CC(=O)Nc1c(-c2ccccc2)nc2ncccn12	14.9	42.0*	-0.2	3.5	40.5*	30.1*
FC(F)(F)c1ccc2c(c1)NCC1CCCN21 (stereo unspecified)	24.4	45.2*	-0.5	/	54.2*	49.9*
Cc1ccc2cc3cc(C(=O)NC4CCCCC4)oc3nc2c1	14.3	39.3*	-0.5	-2.1	+	+
COc1ccc(-c2nc3ccc(C)cn3c2NCc2ccc3c(c2)OCO3)cc1	5.7	9.4	-0.2	0.1	/	/
CCOc1c2ccc(C(=O)NCc3ccc(C)cc3)cc2nn1CCOC	0.0	44.0*	i	-4.4	142.2*	117.5*
Cc1cccc(CN2C(=O)/C(=C\c3ccc(C(=O)NCCCN4CCN(C)CC4)cc3)Oc3ccccc32)c1	5.2	81.0*	-0.2	-0.9	9.8	-3.0
O=C(C[C@H]1CC[C@@H]2[C@H](COC[C@@H](O)CN2C(=O)Nc2cc(Cl)cc(Cl)c2)O1)NCC1CCCCC1	/	/	/	-0.3	/	/
O=C(COc1ccc2c(-c3ccccc3)cc(=O)oc2c1)NC(Cc1c[nH]c2ccccc12)C(=O)O (stereo unspecified)	10.3	0.3	i	9.2	/	/
CCOC(=O)N1CCN(C(=O)c2cc3c(=O)n4cccc(C)c4nc3s2)CC1	9.1	15.9	-6.9	-0.1	/	/
Cc1nc(Nc2ccncc2)c2oc3ccccc3c2n1	32.8*	35.5*	-0.6	/	160.8*	135.6*
